Results reported in PubChem BioAssay (NCATS).
Unmarked numbers belong to inactive results. Inconclusive results are not listed. Entries that show only a call come without a potency. The source made the active and inactive calls. Unless noted, calls come from the whole dose curve; as a rule, active = well fitted curve in the direction sought with a large enough effect; inconclusive = small, poorly fitted or top-dose-only effect, or another doubt; inactive = no such curve, though single readings can be large; an effect the other way counts as inactive or inconclusive.

What was measured:
[1] = qHTS for Inhibitors of Plasmodium falciparum (GB4) proliferation (AID 504315); note: nearly all actives have a fitted effect of over 50% in size; note: potency is the fitted concentration of half-maximal effect
How it was run: (§1)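 Erythrocytes infected with P. falciparum line (0.3% parasitemia, 2.5% hematocrit final) incubated with compounds 72 h at 37 °C, 5% CO2; SYBR Green lysis buffer added, fluorescence read next day. Normalized to 0.29 uM artemisinin and DMSO.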

[2] = qHTS for Inhibitors of Plasmodium falciparum (CP250) proliferation (AID 504320); note: potency is the fitted concentration of half-maximal effect
How it was run: as §1

[3] = target: Atrial natriuretic peptide receptor 1 (Homo sapiens) (UniProt P16066); test: Natriuretic polypeptide receptor (hNpr1) antagonism - Pilot CMLD screen (AID 1347052; calls by dose curve;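 note: HEK293 cells with hNpr1 stimulated by hNppA peptide at 0.1 nM; cGMP level read as GloSensor luciferase luminescence after agonist stimulation; series mostly up to about 9.2 µM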)
[4] = qHTS for Inhibitors of Plasmodium falciparum (7G8) proliferation (AID 504316); note: nearly all actives have a fitted effect of over 65% in size; note: potency is the fitted concentration of half-maximal effect; for activity change, negative = inhibition: series mostly up to about 6.7 µM
How it was run: as §1

[5] = target: Cytochrome P450 2C9 (Homo sapiens) (UniProt P11712); test: qHTS Assay for Inhibitors and Substrates of Cytochrome P450 2C9 (AID 883); note: nearly all actives have a fitted effect of over 60% in size
How it was run: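 A luminogenic readout tracked human CYP2C9 (10nM) converting deoxyluciferin (100uM, at KM) in 25mM KPO4 during 60 min at 37C with regenerated NADPH. Values normalized to 57uM sulphaphenazole as complete inhibition.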

[6] = target: Cytochrome P450 3A4 (Homo sapiens) (UniProt P08684); test: qHTS Assay for Activators of Cytochrome P450 3A4 (AID 885); note: nearly all actives have a fitted effect of over 65% in size
How it was run: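 Quantitative HTS format: compounds preincubated with 20nM human CYP3A4 and Luciferin-PPXE substrate at KM, reaction started by NADPH regeneration, stopped after 60 min, luciferase luminescence read 20 min later.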

[7] = target: Cytochrome P450 2C19 (Homo sapiens) (UniProt P33261); test: qHTS Assay for Inhibitors and Substrates of Cytochrome P450 2C19 (AID 899); note: potency is the fitted concentration of half-maximal effect; nearly all actives have a fitted effect of over 60% in size
How it was run: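 NADPH-dependent conversion of Luciferin-H EGE (10uM, at KM) by 5nM enzyme in 50mM KPO4, 60 min at 37C following 10 min compound preincubation. Stopped with luciferin detection buffer; luminescence read after 20 min.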

Atrial natriuretic peptide receptor 1 (Homo sapiens), sequence (P16066 whole entry, looked up): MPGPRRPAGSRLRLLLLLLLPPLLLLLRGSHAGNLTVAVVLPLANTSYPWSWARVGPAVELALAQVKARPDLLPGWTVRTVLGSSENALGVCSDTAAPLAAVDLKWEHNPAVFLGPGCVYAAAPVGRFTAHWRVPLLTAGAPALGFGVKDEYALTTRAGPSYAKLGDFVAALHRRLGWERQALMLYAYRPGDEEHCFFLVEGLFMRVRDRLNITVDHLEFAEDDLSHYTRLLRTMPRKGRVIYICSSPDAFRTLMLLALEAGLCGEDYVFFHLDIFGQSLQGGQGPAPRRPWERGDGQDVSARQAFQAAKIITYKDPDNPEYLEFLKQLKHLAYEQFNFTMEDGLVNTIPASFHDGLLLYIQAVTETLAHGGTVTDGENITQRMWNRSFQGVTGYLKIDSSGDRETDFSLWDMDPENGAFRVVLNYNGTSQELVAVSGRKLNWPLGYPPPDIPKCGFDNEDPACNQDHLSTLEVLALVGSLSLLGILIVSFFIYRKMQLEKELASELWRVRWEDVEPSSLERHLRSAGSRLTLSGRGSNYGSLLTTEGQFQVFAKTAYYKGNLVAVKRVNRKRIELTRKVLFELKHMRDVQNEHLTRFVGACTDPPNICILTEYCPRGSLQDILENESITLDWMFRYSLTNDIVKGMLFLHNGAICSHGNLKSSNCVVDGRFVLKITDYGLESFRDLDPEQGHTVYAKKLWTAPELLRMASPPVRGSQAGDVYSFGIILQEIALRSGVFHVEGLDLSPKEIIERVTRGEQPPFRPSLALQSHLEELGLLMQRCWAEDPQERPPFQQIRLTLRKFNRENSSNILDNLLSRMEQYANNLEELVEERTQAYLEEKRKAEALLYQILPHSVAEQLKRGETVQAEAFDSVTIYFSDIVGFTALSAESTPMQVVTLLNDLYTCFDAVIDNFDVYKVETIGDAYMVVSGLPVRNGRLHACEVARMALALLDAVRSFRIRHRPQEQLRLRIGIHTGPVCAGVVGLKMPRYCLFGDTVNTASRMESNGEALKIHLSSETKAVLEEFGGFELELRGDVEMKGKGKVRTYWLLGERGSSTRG
Cytochrome P450 3A4 (Homo sapiens), sequence (P08684 whole entry, looked up): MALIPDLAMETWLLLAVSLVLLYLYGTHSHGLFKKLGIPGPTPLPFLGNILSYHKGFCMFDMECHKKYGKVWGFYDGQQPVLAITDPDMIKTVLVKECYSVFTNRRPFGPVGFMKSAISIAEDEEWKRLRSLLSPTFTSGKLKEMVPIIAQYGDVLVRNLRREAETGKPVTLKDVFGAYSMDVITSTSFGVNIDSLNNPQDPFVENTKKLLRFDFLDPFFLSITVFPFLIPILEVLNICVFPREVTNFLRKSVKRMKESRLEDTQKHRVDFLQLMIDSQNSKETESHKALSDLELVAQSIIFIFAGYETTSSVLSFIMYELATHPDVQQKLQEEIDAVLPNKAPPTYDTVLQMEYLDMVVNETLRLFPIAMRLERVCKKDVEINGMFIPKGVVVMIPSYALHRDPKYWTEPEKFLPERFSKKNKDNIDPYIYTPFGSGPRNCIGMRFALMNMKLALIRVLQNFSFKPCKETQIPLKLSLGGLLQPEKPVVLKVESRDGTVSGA
Cytochrome P450 2C9 (Homo sapiens), sequence (P11712 whole entry, looked up): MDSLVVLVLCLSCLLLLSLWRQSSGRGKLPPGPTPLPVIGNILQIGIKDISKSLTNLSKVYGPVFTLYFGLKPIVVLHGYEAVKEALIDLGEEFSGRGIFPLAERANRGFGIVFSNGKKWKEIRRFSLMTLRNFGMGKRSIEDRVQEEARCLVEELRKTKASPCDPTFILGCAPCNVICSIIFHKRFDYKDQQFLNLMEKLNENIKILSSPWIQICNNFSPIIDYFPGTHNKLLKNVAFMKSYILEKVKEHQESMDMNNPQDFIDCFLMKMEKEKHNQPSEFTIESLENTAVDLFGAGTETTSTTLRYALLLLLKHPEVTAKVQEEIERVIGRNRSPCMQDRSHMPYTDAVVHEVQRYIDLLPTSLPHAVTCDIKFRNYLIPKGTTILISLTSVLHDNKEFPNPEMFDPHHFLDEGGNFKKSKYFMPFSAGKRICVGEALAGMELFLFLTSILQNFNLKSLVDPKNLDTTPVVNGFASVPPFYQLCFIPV
Cytochrome P450 2C19 (Homo sapiens), sequence (P33261 whole entry, looked up): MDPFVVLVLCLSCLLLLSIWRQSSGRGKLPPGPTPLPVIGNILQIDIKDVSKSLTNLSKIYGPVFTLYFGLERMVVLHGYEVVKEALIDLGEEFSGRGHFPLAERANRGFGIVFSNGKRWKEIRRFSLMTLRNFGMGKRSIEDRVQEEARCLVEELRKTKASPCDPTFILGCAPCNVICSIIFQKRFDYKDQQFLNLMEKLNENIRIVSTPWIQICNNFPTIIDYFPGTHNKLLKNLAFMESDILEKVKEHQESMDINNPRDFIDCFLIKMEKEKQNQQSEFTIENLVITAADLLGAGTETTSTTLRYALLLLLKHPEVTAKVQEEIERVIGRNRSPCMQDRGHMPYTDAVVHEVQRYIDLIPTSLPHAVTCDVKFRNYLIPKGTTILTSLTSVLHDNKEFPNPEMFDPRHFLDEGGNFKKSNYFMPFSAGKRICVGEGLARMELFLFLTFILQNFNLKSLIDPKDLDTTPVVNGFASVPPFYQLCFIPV

## COc1cccc([C@@H](NC(=O)C(F)(F)F)[C@@H]2CCCC=C2c2ccccc2)c1
[1]
  Potency: inactive
[2]
  Potency: inactive
[3]
  Potency: inactive

## CCCCCCc1cc2cc(OC)c(OC)cc2c2c(C(=O)OC)c(C(=O)OC)c(C(=O)OC)n12
[4]
  Potency: 1.9 µM (active)
[3]
  Potency: inactive

## C=C(C)[C@@H]1CC2=C(OC)C(CC=C(C)C)(CC=C(C)C)C(=O)C(C(=O)c3ccccc3)=C2O1
[4]
  Potency: 1.69 µM (active)
[3]
  Potency: inactive

## COC1=C(C(=O)c2ccccc2)C(=O)[C@@]2(CC=C(C)C)CC(C#N)C[C@@]1(CC=C(C)C)C2=O (some centres not stated)
[1]
  Potency: inactive
[2]
  Potency: inactive
[3]
  Potency: inactive

## COC(=O)[C@@H]1CC23C(=NC(c4ccc([N+](=O)[O-])cc4)=C(C(F)(F)F)[C@@H]2N(C)c2ccccc23)N1C(C)=O (some centres not stated)
[1]
  Potency: inactive
[2]
  Potency: inactive
[3]
  Potency: inactive

## CC1=CC[C@@H](C)O[C@@]2(C1)C(=O)N(Cc1ccc(F)cc1)c1ccccc12
[1]
  Potency: inactive
[2]
  Potency: inactive
[3]
  Potency: inactive

## O=C1[C@@H]2[C@H]3[C@H](O)[C@H](O)CC(=NOC[C@@H](O)COCc4ccco4)[C@@H]3CC[C@H]2C(=O)N1Cc1ccccc1
[1]
  Potency: inactive
[2]
  Potency: inactive
[3]
  Potency: inactive

## C=C(C[C@@]1(C(=O)OC)C=C[C@@H](C)[C@H](c2ccccc2Br)N1C(=O)C(F)(F)F)c1ccccc1
[4]
  Potency: 1.9 µM (active)
[3]
  Potency: inactive

## CC12C=C(C=Cc3ccccc3)C(C)(C1)C(c1ccccc1)CC2=O (configuration not stated)
[1]
  Potency: inactive
[2]
  Potency: inactive
[3]
  Potency: inactive

## CCCCCCC1=Cc2cc(OC)c(OC)cc2C(C(C(C)=O)C(=O)OCC)O1 (configuration not stated)
[5]
  activity change, negative = inhibition: 25.3% [at 11.4 µM]
[6]
  activity change, positive = activation: -42.2% [at 11.4 µM]
[7]
  Potency: 1.58 µM (active)
[1]
  Potency: inactive
[2]
  Potency: inactive
[3]
  Potency: inactive

## CC1(C)OCC([C@H](O)C2=CCCCC2=O)CO1
[1]
  Potency: inactive
[2]
  Potency: inactive
[3]
  Potency: inactive

## CCN1C(=NCc2cccc(C(F)(F)F)c2)NC(c2cccc(C(F)(F)F)c2)C(C(=O)OC)=C1C (configuration not stated)
[1]
  Potency: 0.0953 µM (active)
[2]
  Potency: 0.757 µM (active)
[3]
  Potency: inactive

## Cc1cc2c(c(=O)n1Cc1ccccc1)[C@H]1O[C@](CCCCN3C(=O)c4ccccc4C3=O)(Cc3cc(C#N)ccc31)O2
[1]
  Potency: inactive
[2]
  Potency: inactive
[3]
  Potency: inactive

## CC(C)=CCN1C(=O)[C@@]2(CC(C)=C[C@@H](COCc3ccccc3)O2)c2ccccc21
[1]
  Potency: inactive
[2]
  Potency: inactive
[3]
  Potency: inactive

## COc1cccc([C@@H]2Oc3ccc(OC)cc3C(=O)[C@@H]2OC(=O)Nc2cc(OC)c(OC)c(OC)c2)c1
[1]
  Potency: inactive
[2]
  Potency: inactive
[3]
  Potency: inactive

## COc1ccc2c(c1)O[C@@H](c1ccc3c(c1)OCO3)[C@H](OC(=O)NCCOc1ccccc1)C2=O
[1]
  Potency: inactive
[2]
  Potency: inactive
[3]
  Potency: inactive

## COC(=O)C12C[C@@H](C)C3C(C)C(c4ccccc4C31)N2C(=O)C(F)(F)F (some centres not stated)
[4]
  Potency: inactive
[3]
  Potency: inactive

## COC(=O)CCC(=O)OC1(C)C(=O)C=C2C=C(C3CC3)OC=C2C1=O (configuration not stated)
[1]
  Potency: inactive
[2]
  Potency: inactive
[3]
  Potency: inactive

## CC(C)=CCCC(C)=CCN1C(=O)[C@@]2(CC(C)=C[C@@H](COCc3ccccc3)O2)c2ccccc21
[1]
  Potency: inactive
[2]
  Potency: inactive
[3]
  Potency: inactive

## CC12C=C(C=CCCc3ccco3)C(C)(C1)[C@H](CCc1ccco1)CC2=O (some centres not stated)
[1]
  Potency: inactive
[2]
  Potency: inactive
[3]
  Potency: inactive

## O=C1C2=C(C(=O)c3ccccc31)[C@H]1O[C@](c3ccsc3)(Cc3ccccc31)O2
[4]
  Potency: 1.9 µM (active)
[3]
  Potency: inactive

## C=C[C@H]1CCC=C2C(=O)CCC[C@H]21
[4]
  Potency: 1.9 µM (active)
[3]
  Potency: inactive

## COc1cccc([C@@H]2Oc3ccc(Br)cc3C(=O)[C@@H]2O)c1
[1]
  Potency: inactive
[2]
  Potency: inactive
[3]
  Potency: inactive

## O=C(NCCOc1ccccc1)O[C@@H]1C(=O)c2cc(Br)ccc2O[C@H]1c1ccc2c(c1)OCO2
[1]
  Potency: inactive
[2]
  Potency: inactive
[3]
  Potency: inactive

## COc1ccc(O[C@H]2C=C[C@@H](c3ccccc3)O[C@H]2COC(=O)CCC(C)=NO[C@H](C)c2cn([C@@H]3COC[C@@H]3O)nn2)cc1
[1]
  Potency: inactive
[2]
  Potency: inactive
[3]
  Potency: inactive

## CC(C)=CCCC(C)=CC=CC1=CC2(C)CC1(C)C(C=C(C)CCC=C(C)C)CC2=O (configuration not stated)
[1]
  Potency: inactive
[2]
  Potency: inactive
[3]
  Potency: inactive

## COc1cccc([C@@H]2NC(=O)CC=C[C@H](C)[C@H](c3cccc(OC)c3)NC(=O)CC=C[C@H]2C)c1
[1]
  Potency: inactive
[2]
  Potency: inactive
[3]
  Potency: inactive

## Cc1cc2c(nc1C)CCCCN2C[C@H](C)ON=C1[C@H]2CCn3c(=O)n(-c4ccccc4)c(=O)n3[C@@H]2[C@H](O)[C@@H]2O[C@H]12
[1]
  Potency: inactive
[2]
  Potency: inactive
[3]
  Potency: inactive

## CC=Cc1cc2ccccc2c2c(C(=O)OC)c(C(=O)OC)c(C(=O)OC(C)(C)C)n12
[1]
  Potency: inactive
[2]
  Potency: inactive
[3]
  Potency: inactive

## C#CCN1C(=O)[C@]2(OCCC=C[C@H]2C)c2c(Br)cccc21
[1]
  Potency: inactive
[2]
  Potency: inactive
[3]
  Potency: inactive
